The entries come from a sample that favours hits as a whole.
Pf Dd2 growth: blocks in vitro growth of P. falciparum Dd2; P. falciparum Dd2 growth, SYBR Green, 72 h; Potency, µM (doses to about 28.9 µM), actives largely listed as inhibitors; 4.3% of 120,000 active; active = well fitted inhibition curve with a large enough effect; also: nearly all actives have a fitted effect of over 65% in size
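Readout: SYBR Green fluorescence, 485 nm excitation, 535 nm emission, after ~16 h lysis at 37C. Before that, Dd2-infected red cells (2.5% hematocrit) grew 72 h with compound, 29 uM top final concentration.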
Hits are given with their value; [ ] = another dose, or the depositor's remark.

CSc1ccc2cc(CN3CC[C@@H](O)C3)c(-c3ccc(Cl)cc3)nc2c1 was read as Pf Dd2 growth 11µM.
COc1cccc(CC(=O)NC2CCCN(c3cc(-c4ccc(F)cc4)[nH]n3)C2)c1 (stereo unspecified) was read as Pf Dd2 growth inactive.
Screening COc1ccc(CCNC(=O)c2c(O)nc3cc(C)ccn3c2=O)cc1OC returned Pf Dd2 growth inactive.
Screening O=C(C[C@H]1NC(=O)c2ccccc2NC1=O)Nc1ccccc1Cl returned Pf Dd2 growth inactive.
For CC1CCc2nc(NC(=O)COc3ccc(C(C)(C)C)cc3)sc2C1 (stereo unspecified) the results were Pf Dd2 growth inactive.
`CCn1c(=O)n(-c2ccc3c(c2)OCO3)c2nc(-c3cccc(OC)c3OC)nc(C(N)=O)c21` gave Pf Dd2 growth inactive.
COc1cccc(CC(=O)N2CC(COc3ccccc3)C3(C2)CN(c2ccccc2)C3)c1 (stereo unspecified) was read as Pf Dd2 growth inactive.
COC[C@@]12CC[C@@H](N3CCOCC3)C[C@H]1CCN(c1nccc(N)n1)C2 was read as Pf Dd2 growth inactive.
`CC(C)C(=O)N1CCN(c2nc3c(s2)CC(C(=O)Nc2ccc(Cl)cc2)CC3)CC1` (stereo unspecified) gave Pf Dd2 growth inactive.
For Cc1ccccc1OCCn1c(=N)n(C(C)C)c2ccccc21 the results were Pf Dd2 growth 5.6µM.
Screening COc1cccc(C(=O)NC(C(=O)N2CCCCC2)C2CCN(C(=O)c3cccc(F)c3)CC2)c1 (stereo unspecified) returned Pf Dd2 growth 8.91µM.
CCCCN(C)C(=O)c1cccc2c1CCN2C(=O)Nc1ccc(OC)cc1 was read as Pf Dd2 growth 14µM.
Screening CCCCn1cc(S(=O)(=O)c2ccc(OC)cc2)c(=O)c2cc(F)c(N3CCCC3)cc21 returned Pf Dd2 growth inactive.
For CCc1nn(-c2ccc(OC)cc2)c(Oc2ccccc2F)c1CCC(=O)NCCOC the results were Pf Dd2 growth inactive.
`CN(C)C1CCN(Cc2cc3cc4c(cc3nc2-c2ccc(Cl)cc2)OCO4)C1` (stereo unspecified) gave Pf Dd2 growth 11µM.
COc1cccc(CNC(=O)c2c(C)noc2-c2cccc(F)c2)c1 was read as Pf Dd2 growth inactive.
`N#Cc1ccccc1CN1CC[C@@H]2C(=O)NCCCCCCN(Cc3ccncc3)[C@@H]2C1` gave Pf Dd2 growth inactive.
For CCNC(=O)Nc1ccc([C@@H](O)[C@H]2COCC(=O)N2CC)cc1 the results were Pf Dd2 growth inactive.
`CN1CCN(c2cc(=O)c3ccnc(N4CCN(c5ccccn5)CC4)c3o2)CC1` gave Pf Dd2 growth inactive.
For O=C1NC2(CCN(C(=O)OCc3ccccc3)C2)N=C1c1cccnc1 (stereo unspecified) the results were Pf Dd2 growth inactive.
`CCc1ccc(CN2CC(C(=O)NCc3ccncc3)C3(CCOCC3)C2)cc1` (stereo unspecified) gave Pf Dd2 growth inactive.
O=C(c1cnn2cccnc12)N(Cc1ccncc1)Cc1cccc(OCCc2ccc(F)cc2)c1 was read as Pf Dd2 growth inactive.
Screening Cc1noc(C)c1-c1cc(-c2ccccc2)cn2cncc12 returned Pf Dd2 growth 5.6µM.
For CCNC(=O)CCSc1nnc(-c2ccc(O)cc2)o1 the results were Pf Dd2 growth inactive.
Cc1ccc(C(=O)N2CCC(N3CCCC3=O)CC2)cc1 was read as Pf Dd2 growth inactive.
Screening COc1cccc(Cn2nnc3c(=O)[nH]c(C4CCCN(C(=O)c5ccc(C)cc5)C4)nc32)c1 (stereo unspecified) returned Pf Dd2 growth 10µM.
CCCCN(C)C(=O)Cn1c(C2CC(=O)N(c3ccc(C)cc3)C2)nc2ccccc21 (stereo unspecified) was read as Pf Dd2 growth inactive.
For O=C(NCCc1ccccn1)c1cccnc1OC1CCNCC1 the results were Pf Dd2 growth inactive.
COCC(=O)N1CCC(Oc2nccnc2N(C)C)C1 (stereo unspecified) was read as Pf Dd2 growth inactive.
Cc1ccc2oc(C(=O)Nc3ccc(S(=O)(=O)N4CCCC(C)C4)cc3)cc(=O)c2c1 (stereo unspecified) was read as Pf Dd2 growth inactive.
`O=c1c(NS(=O)(=O)Cc2ccccc2)ccc2n1C[C@H]1C[C@@H]2CN(S(=O)(=O)c2ccccc2)C1` gave Pf Dd2 growth inactive.
Screening Cc1ccc(NC(=O)c2c(C)oc3ncnc(N4CCCCC4)c23)cc1Cl returned Pf Dd2 growth inactive.
`O=C1COc2ccc(-c3cncnc3)nc2CN1CCOc1ccccc1` gave Pf Dd2 growth inactive.
For CC1CCN(C(=O)CSc2n[nH]c(-c3ccc(F)cc3)n2)CC1 the results were Pf Dd2 growth inactive.
For COc1ccccc1Cn1cc(C(=O)c2ccc(F)cc2)c(=O)c2cc3c(cc21)OCO3 the results were Pf Dd2 growth inactive.
Screening Cc1ccc2c(c1)c(=O)c(C(=O)c1ccc3c(c1)OCO3)cn2Cc1ccc(Cl)cc1 returned Pf Dd2 growth 13µM.
Screening COc1ccc(-c2cn3nc(N4CCCC(C(=O)Nc5cccc(Cl)c5C)C4)sc3n2)cc1 (stereo unspecified) returned Pf Dd2 growth inactive.
Screening Cc1ccc(C(=O)Nc2cnc(-c3ccc(Cl)cc3)nc2)s1 returned Pf Dd2 growth inactive.
For Cc1ccc2c(c1)c(=O)c1ccccc1n2CCCC(=O)Nc1ccc(C)c(C)c1 the results were Pf Dd2 growth inactive.
Fc1ccc(-c2nnc(CN3CCN(c4ccccn4)CC3)o2)cc1 was read as Pf Dd2 growth inactive[0.594 µM].

Screens (PubChem BioAssay)
